# Most compounds without a hit are left out; they make up all but 7.2% or so of the library.
# SNCA viab count = counter-screen for SNCA expression inhibitors: cell viability; 150,000 tested, 0.12% active; Potency, µM (highest dose often 57.1 µM), for inactives: top-dose activity change, negative = cytotoxicity, actives largely listed as cytotoxic; HEK-293-SNCA-luc viability, GF-AFC fluorescence, 24 h;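 note: 0% = DMSO-treated cells and -100% = medium-only wells without cells; nearly all actives have a fitted effect of over 30% in size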
#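 Cytotoxicity counterscreen: after 24 h compound treatment of genome-edited SNCA-luciferase HEK-293 cells, live-cell protease substrate GF-AFC read by fluorescence after 30 min; activity scaled between DMSO (0%) and medium-only (-100%), curves Hill-fitted.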
# SNCA expr inh = SNCA gene expression inhibition. HEK-293 SNCA-luciferase knock-in, luminescence, 24 h. 140,000 tested, 0.17% active. AID 1671194. Potency, µM (titrated, usually from 57.2 µM), for the others: at the highest dose activity change, negative = inhibition, usual class: inhibitors;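 note: plate controls were DMSO cells for no effect and cell-free wells for full effect; nearly all actives have a fitted effect of over 45% in size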
# FLuc inh-1 = inhibitors of firefly (Photinus pyralis) luciferase | 76,000 tested, 2.5% active | P08659 | AID 1347043 | Potency, µM (top dose mostly 115 µM), actives largely listed as inhibitors | purified P. pyralis luciferase, luminescence, biochemical; note: % is set by controls: 0 for no effect and ±100 for the full control effect; nearly all actives have a fitted effect of over 65% in size
#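 FLuc 10nM, D-luciferin 10uM, ATP 10uM, Mg acetate 10mM, Tris acetate pH 7.5, Tween/BSA; cpd qHTS; enzyme added last; CCD luminescence.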
# hNpr1 antagonist = antagonists of human natriuretic peptide receptor Npr1; HEK293 hNpr1 GloSensor cGMP, ANP-stimulated luminescence; P16066; 76,000 tested, 1.6% active; Potency, µM (top dose mostly 46.3 µM), for the others: top-dose activity change, negative = inhibition, usual class: inhibitors; calls by dose curve; note: % is set by controls: 0 for no effect and ±100 for the full control effect; nearly all actives have a fitted effect of over 60% in size
#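 HEK293 cells stably expressing human Npr1 and cGMP GloSensor pGS-40F, loaded 2 h with 2% GloSensor reagent, given compound 30 min at room temperature. Luminescence read before and 20 min after 0.1 nM hNppA.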
# HEK cytotox = HEK 293 cell cytotoxicity | 94,000 tested, 6.6% active | Potency, µM (doses to about 115 µM), for inactives: top-dose activity change, negative = cytotoxicity, most hits filed as inhibitors | HEK 293 viability, ATP luminescence (CellTiter-Glo), 48-72 h; note: % is set by controls: 0 for no effect and ±100 for the full control effect; nearly all actives have a fitted effect of over 60% in size
#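 Viability of HEK 293 cells, plated at 250 cells/well, was judged by cellular ATP after compound treatment for 48 or 72 hr. Luminescence was imaged 10 min after CellTiter-Glo addition at room temperature.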
# 3T3 cytotox = cytotoxic compounds in NIH 3T3 cells | NIH 3T3 viability, CellTiter-Glo ATP luminescence, 48-72 h | Potency, µM (series often up to 96.7 µM), for inactives: at the highest dose activity change, negative = cytotoxicity, hits mostly inhibitors | 94,000 tested, 4.3% active; note: % is set by controls: 0 for no effect and ±100 for the full control effect; nearly all actives have a fitted effect of over 55% in size
#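 Cytotoxicity was measured by CellTiter-Glo ATP luminescence after 48 or 72 h compound exposure at 37 °C. Mouse NIH 3T3 fibroblasts were seeded at 400 cells/well and dosed by 23 nL pin transfer.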
# FLuc SDR no ATP = binders stabilizing firefly luciferase, without ATP. shares compounds with FLuc inh-1. Purified FLuc-C-HiBiT, Nano-Glo HiBiT luminescence, no ATP. Potency, µM (titrated, usually from 32.7 µM), without a hit: top-dose activation (signal gain), usual class: activators. 1,300 tested, 7.8% active; note: nearly all actives have a fitted effect of over 55% in size
# FLuc SDR ATP = stabilizes firefly luciferase with ATP present; shares compounds with FLuc inh-1; purified FLuc-C-HiBiT + ATP, HiBiT complementation luminescence; Potency, µM (doses to about 32.7 µM), inactives show top-dose activation (gain of signal), most hits filed as activators; 1,300 tested, 8.7% active; AID 1963319;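 note: signal reports ligand binding via conformational change of the enzyme rather than luciferase catalysis; % of control where 0% means no effect; nearly all actives have a fitted effect of over 55% in size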
# FLuc inh-2 = inhibitors of firefly luciferase enzymatic activity | Potency, µM (doses to about 32.7 µM), without a hit: top-dose activity change, negative = inhibition, most hits filed as inhibitors | 1,300 tested, 42% active | shares compounds with FLuc inh-1 | purified FLuc-C-HiBiT enzyme, luciferin luminescence; note: % is set by controls: 0 for no effect and ±100 for the full control effect; nearly all actives have a fitted effect of over 70% in size
# * marks the source's active call; other numbers are inactive results; i = inactive; ? = inconclusive; . = no result given; [ ] = dose if it differs, or a comment. Unless noted, calls come from the whole dose curve; as a rule, active = well fitted curve in the direction sought with a large enough effect; inconclusive = small, poorly fitted or top-dose-only effect, or another doubt; inactive = no such curve, though single readings can be large; an effect the other way counts as inactive or inconclusive. Potency is the fitted concentration of half-maximal effect.
SMILES,SNCA viab count,SNCA expr inh,FLuc inh-1,hNpr1 antagonist,HEK cytotox,3T3 cytotox,FLuc SDR no ATP,FLuc SDR ATP,FLuc inh-2
C[C@H](C(=O)NCCN1CCOCC1)C1CC[C@@]2(C)Cc3sc(-c4ccccc4)nc3[C@@H](C)[C@@H]2[C@H]1O (some centres not stated),2%,0.79µM*,11µM*,?,?,?,2.2µM*,?,0.99µM*
Cn1ccc2c(C(=O)NCCc3cnc[nH]3)nc(-c3ccc(N4CCOCC4)cc3)cc21,2%[87.6 µM],34%[87.6 µM],1µM*,-2%[70.6 µM],?,?,?,?,4.5µM*
O=C(CNC(=O)c1cccc(-c2ccsc2)c1)NCc1cccc(F)c1,0%[12.5 µM],0%,.,.,?,-27%,.,.,.
Cc1cccc(S(=O)(=O)N2CCCN(C)c3ccccc32)c1,-1%,-19%,i,-6%,?,?,.,.,.
COc1ccccc1-c1nnc2ccc(C(=O)NCc3ccc(F)cc3)cn12,5%,-20%,.,.,?,-28%,.,.,.
COc1ccc(C(=O)Nc2ccccc2-c2nc3ccccc3s2)cc1OC,-3%,0%,.,.,.,.,13%,9%,0%
O=C(NCc1cccs1)C1CCN(C(=O)c2ncn3c2COC(c2ccccc2)C3)CC1 (configuration not stated),-5%,5%,6.3µM*,-15%,4%,-2%,13%,2.2µM*,2.5µM*
c1ccc(Nc2cc3c(cn2)CN(Cc2ccn[nH]2)CCN3)cc1,?,50%[87.6 µM],7.9µM*,-21%[70.6 µM],?,?,28%[49.3 µM],16%[49.3 µM],?
COc1nccc(N2CCC(CC(=O)N3CCCC3)CC2)n1,0%,-3%,i,?,?,?,.,.,.
COc1ccc(C(=O)Nc2ccc(-c3nc4cc(C)ccc4o3)c(O)c2)cc1,-13%,2%,.,.,.,.,.,.,.
O=C(O)CCC1CCN(c2cc(NC3CC3)ncn2)CC1,-6%,1.1µM*,5µM*,0%,5%,-12%,16%,3.9µM*,3.1µM*
O=C(NC1CCN(Cc2ccc(-c3ccsc3)cc2)C1)c1ccccc1F (configuration not stated),4%,-6%,.,.,?,?,.,.,.
COc1cc(OC)cc(-c2nc(C3CC(=O)N(Cc4ccccc4OC)C3)no2)c1 (configuration not stated),9%,-17%,i,-14%,?,?,.,.,.
Cc1ccc(C(=O)Nc2cccc3cccnc23)cc1Cl,1%,58%,.,.,.,.,9%,8%,-14%
Cc1ccc2nc([C@H]3CCN(C(C)C)C3)[nH]c2c1,-11%[87.6 µM],-47%[87.6 µM],7.9µM*,28µM*,?,-25%[174 µM],17%[65.7 µM],16%[65.7 µM],?
COc1ccc(-c2nc(-c3ccc(C(=O)O)cc3)no2)cc1,.,.,.,.,.,.,12µM*,0.11µM*,0.11µM*
CCC(=O)NCCC1CCN(C(=O)Nc2ccc(C)c(F)c2)CC1,4%,5%,11µM*,-3%,9%,-3%,?,?,?
CCCNc1cc(N2CCC(CCC(=O)O)CC2)ncn1,2%,1.1µM*,40µM*,3%,4%,2%,15%,9.9µM*,7.9µM*
C[C@@H]1C(=O)O[C@H]2[C@H]1CC[C@@]1(C)Cc3sc(NC(=O)COCC(=O)O)nc3[C@@H](C)[C@H]21,2%[87.6 µM],?,13µM*,0%[70.6 µM],i,i,4.5µM*,?,5.7µM*
O=C(Nc1cccnc1)c1nc2c(o1)CCN(Cc1ccc(O)cc1)CC2,.,.,.,.,.,.,23%[49.3 µM],16%[49.3 µM],?
CCCNC(=O)Cn1c(C)ccc(NC(=O)Nc2ccc(OC)cc2)c1=O,-6%,10%,4µM*,-17%,-27%,?,?,?,6.2µM*
CCOC(=O)c1cccc(NC(=O)CCc2c(C)nc3cc(-c4ccc(Cl)cc4)nn3c2C)c1,6%,?,.,.,.,.,13%,?,8.8µM*
O=C(NCc1ccc(OC(F)(F)F)cc1)C1c2c(F)cccc2C(=O)N1CCc1ccccn1 (configuration not stated),-19%,.,.,.,.,.,.,.,.
O=C(O)c1cccc(-c2noc(-c3ccc(Cl)cc3)n2)c1,.,.,.,.,.,.,2.8µM*,0.005µM*,0.0022µM*
Cc1cn2nc(C(=O)Nc3ccc(C(=O)N4CCCC4)cc3)cc2c(=O)[nH]1,8%,4%,7.9µM*,5%,?,?,?,?,9.9µM*
SMILES,SNCA viab count,SNCA expr inh,FLuc inh-1,hNpr1 antagonist,HEK cytotox,3T3 cytotox,FLuc SDR no ATP,FLuc SDR ATP,FLuc inh-2
COc1ccc(NC(=O)Nc2cccc(-c3ccc(N4CCOCC4)nn3)c2)cc1F,-26%,20µM*,0.4µM*,10µM*,?,-21%,?,?,0.88µM*
O=C(NCCc1cccs1)C1CCN(C(=O)c2ncn3c2COC(c2ccccc2)C3)CC1 (configuration not stated),14%,35%,7.1µM*,-7%,-9%,-6%,13%,?,4.4µM*
Cn1ccc2c(C(=O)NCCc3ccccn3)nc(-c3cccc(N4CCOCC4)c3)cc21,-20%,15%,i,1%,?,?,.,.,.
O=C(CCc1ccccc1)N1CCC(c2n[nH]c(=O)n2Cc2ccc(F)cc2)CC1,-11%,-5%,i,-13%,-6%,?,.,.,.
CN1C[C@@H](NC(=O)Nc2ccc(F)cc2F)C[C@H]1c1nc(-c2ccncc2)no1,-2%[87.6 µM],72%[87.6 µM],?,-30%[70.6 µM],?,?,.,.,.
CCOCC(=O)N1CCC2(CC1)CN(C(C)C)C2c1ccccc1 (configuration not stated),-6%,30%,.,.,-13%,-16%,.,.,.
Cc1cc(C(=O)N2CC(Oc3cccc(-c4nc(-c5ccccc5)no4)c3)C2)n[nH]1,-2%,3%,i,1%,4%,i,.,.,.

# High-throughput results as filed in PubChem BioAssay.
